# Rpn11 inh: inhibitors of human proteasome Rpn11 | O00487 | human 26S proteasome, Ub4-pepOG fluorescence polarization; 20S core pre-blocked with epoxomicin | inhibition, % at 20 µM | 360,000 compounds, 0.59% hits | AID 588493;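 active means inhibition at 20 µM, scaled to each plate's controls, above about 33%, limit read from the data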
# Fh CTSL1 inh: cathepsin L1 inhibition, PFM18AAP counter-screen. recombinant F. hepatica cathepsin L1, Z-Leu-Arg-MCA fluorescence. inhibition, % at 5.96 µM. 300,000 compounds, 0.49% hits;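 active means inhibition above the mean of all tested compounds plus 3 SD, set per screening campaign, cut at about 17% in these data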
# HNF4A DNA FP: change in binding of human HNF4 alpha to DNA; HNF4a-FITC DNA binding, fluorescence polarization, 1 h; AID 1224865; 360,000 compounds, 0.3% hits; P41235; activity change, % at 10 µM; in the data active means activity change above about 30%, passing the limit was not always enough
# Target sequence (P41235 whole entry, looked up): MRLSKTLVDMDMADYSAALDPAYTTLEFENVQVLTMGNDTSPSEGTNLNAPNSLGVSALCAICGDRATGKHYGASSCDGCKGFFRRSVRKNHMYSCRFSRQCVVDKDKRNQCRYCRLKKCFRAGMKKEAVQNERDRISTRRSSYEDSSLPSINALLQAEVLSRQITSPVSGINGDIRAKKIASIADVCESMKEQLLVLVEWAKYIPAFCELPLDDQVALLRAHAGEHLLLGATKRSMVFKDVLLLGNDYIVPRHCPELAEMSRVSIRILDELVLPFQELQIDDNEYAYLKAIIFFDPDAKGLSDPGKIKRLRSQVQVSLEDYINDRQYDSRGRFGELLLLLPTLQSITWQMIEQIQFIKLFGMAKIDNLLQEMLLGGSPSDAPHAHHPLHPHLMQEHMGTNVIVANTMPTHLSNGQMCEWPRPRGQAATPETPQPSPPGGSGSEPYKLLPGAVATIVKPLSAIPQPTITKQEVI
# PHOSPHO1 block: inhibitors of human PHOSPHO1 phosphatase. Q8TCT1. recombinant PHOSPHO1, absorbance phosphatase assay. 290,000 compounds, 1.1% hits. inhibition, % at 13.3 µM; in the data active means inhibition above about 60%
# CendR NRP1 mod: alters CendR peptide binding to human NRP-1; FAM-RPARPAR peptide binding to NRP-1, fluorescence polarization; inhibition, % at 25 µM; 360,000 compounds, 0.85% hits; AID 602438;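 active means inhibition or corrected inhibition above about 18%, plus a signal ratio from 0.5 to 1.5, limit read from the data, passing the limit was not always enough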
# TPT1 inhibitor: C. albicans TPT1 enzyme inhibition; recombinant caTPT1, FP RNA substrate dephosphorylation; inhibition, % at 5 µM; 300,000 compounds, 0.81% hits; AID 1962;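 active means inhibition above the mean of all tested compounds plus 3 SD, set per screening campaign, cut at about 24% in these data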
# TPT1 inh confirm: TPT1 (C. albicans) inhibition, confirmation; 2,400 compounds, 74% hits; shares compounds with TPT1 inhibitor; inhibition, % at 5 µM; recombinant caTPT1, fluorescence polarization, RNase T1 coupled;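 active means inhibition above the primary screen limit, the mean inhibition of all tested compounds plus 3 SD, cut at about 25% in these data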
# RNase T1 counter: RNase T1 inhibition in TPT1 counter-screen; AID 2153; RNase T1 cleavage, fluorescence polarization, 1536-well; 2,400 compounds, 83% hits; shares compounds with TPT1 inhibitor; inhibition, % at 5 µM;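 active means inhibition above the solvent-only control well mean plus 3 SD, limit set per screening run, cut at about 23% in these data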;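 further: inhibitors block cleavage so intact labeled substrate keeps polarization high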
# Target sequence (P00651 whole entry, looked up): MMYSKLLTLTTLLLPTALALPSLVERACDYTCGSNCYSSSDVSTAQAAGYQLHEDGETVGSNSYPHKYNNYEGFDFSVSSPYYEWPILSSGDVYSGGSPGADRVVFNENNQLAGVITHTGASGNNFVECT
# Hits are given with their value; – = inactive; · = not tested or not shown; ! = a repeat was not active. A selection: hits, their analogues and other compounds. The true share with any hit is near 3.3%.
SMILES,Rpn11 inh,Fh CTSL1 inh,HNF4A DNA FP,PHOSPHO1 block,CendR NRP1 mod,TPT1 inhibitor,TPT1 inh confirm,RNase T1 counter
CCN(CC)c1ccc(/C=C2\C(=O)NC(=S)N(c3ccc(OC)cc3OC)C2=O)o1,·,–,–,·,–,141,150,142
O=C(CCCc1ccccc1)NCCc1cnc[nH]1,–,–,–,–,–,–,·,·
CN1C(=O)N(C)C(=O)C2(Cc3cc(NC(=O)c4ccc(F)cc4)ccc3N3CCCC32)C1=O (configuration not stated),–,–,–,–,–,30,–,37
COc1ccc(N2C(=O)NC(=O)/C(=C\c3cn(C)c4ccccc34)C2=O)cc1,·,–,108,·,–,67,68,71
CC(NC(=O)N1CC1(C)C)c1ccccc1 (configuration not stated),–,·,–,·,–,·,·,·
CCOC(=O)c1c(/N=C/c2c(O)n(-c3cccc(C)c3)c(=O)[nH]c2=O)sc2c1CCCC2,–,–,–,–,–,–,·,·
Cc1ccccc1N1C(=O)NC(=O)/C(=C\c2ccc3c(c2)CCCN3Cc2ccccc2)C1=O,·,–,–,–,–,61,154,145
NC(Cc1ccccc1Cl)c1nn[nH]n1 (configuration not stated),–,·,–,·,–,·,·,·
COc1cccc(N2C(=O)/C(=C/c3ccc(C)o3)C(=O)NC2=S)c1,·,–,–,–,–,35,35,44
CCOc1cccc(N2C(=O)/C(=C/c3ccco3)C(=O)NC2=S)c1,·,–,–,·,–,–,·,·
COc1ccc(N2C(=O)/C(=C/c3ccc(N(C)C)o3)C(=O)NC2=S)cc1,·,–,–,–,–,134,142,138
CN1CCCN(c2ccc([N+](=O)[O-])nc2)CC1,–,–,–,–,–,–,·,·
CCOC(=O)CC1c2ccccc2-n2nncc2CN1CC1CCCCC1 (configuration not stated),–,·,–,·,–,·,·,·
O=C1NC(=O)N(Cc2ccco2)C(=O)/C1=C\c1cccn1CCOc1ccc(Cl)cc1,–,–,–,–,–,62,–,–
CCN(CC)c1ccc(N=Cc2c(O)n(-c3ccccc3)c(=O)[nH]c2=O)cc1,–,–,–,–,–,39,59,71
CCOc1ccc(-n2c(O)c(C=Nc3ccc(N(CC)CC)cc3)c(=O)[nH]c2=O)cc1,–,–,–,–,–,31,42,56
COCCNC(=O)Cn1cc(/C=C2\C(=O)NC(=O)N(c3cccc(C)c3C)C2=O)c2ccccc21,–,–,–,–,–,–,·,·
COC(=O)Cn1cc(C=C2C(=O)NC(=O)NC2=O)c2ccccc21,–,–,–,–,–,–,·,·
CCOC(=O)c1sc(/N=C/c2c(O)n(-c3ccccc3)c(=O)[nH]c2=O)c(C#N)c1C,–,–,–,–,–,32,–,–
CCN1C(=O)/C(=C/c2ccc(N(CC)CC)cc2OC)C(=O)NC1=S,–,–,–,–,–,44,95,101
O=c1[nH]c(=O)n(Cc2ccco2)c(O)c1/C=N/N1CCCCC1,–,–,–,–,–,24,29,40
CC12CCC3c4ccc(OC(=O)N(CCCl)CCCl)cc4CCC3C1CCC2O (configuration not stated),–,·,–,·,–,·,·,·
CC(=O)c1cn(Cc2ccccc2F)c2ccccc12,–,·,–,–,–,·,·,·
C=CCn1c(O)c(/C=C2/C=CC=N2)c(=O)[nH]c1=O,–,–,–,–,–,–,·,·
COc1cccc(C2CCN(C)C2)c1 (configuration not stated),–,·,–,·,–,·,·,·
SMILES,Rpn11 inh,Fh CTSL1 inh,HNF4A DNA FP,PHOSPHO1 block,CendR NRP1 mod,TPT1 inhibitor,TPT1 inh confirm,RNase T1 counter
CCN(CC)c1ccc(N=Cc2c(O)n(-c3ccccc3C)c(=O)[nH]c2=O)cc1,64,–,–,–,–,69,72,84
Cc1ccc(N2C(=O)/C(=C/c3ccc(CN(CCC#N)S(C)(=O)=O)o3)C(=O)NC2=S)cc1,–,–,–,–,–,36,26,37
Cc1cccc(OCCn2cccc2/C=C2/C(=O)NC(=O)N(Cc3ccco3)C2=O)c1,–,–,–,–,–,29,–,24
CCN1CCC2(CC1)NC(=O)c1ccccc1O2,–,–,–,–,–,–,·,·
O=c1[nH]c(=O)n(Cc2ccccc2Cl)c(O)c1/C=C1/C=CC=N1,–,–,–,–,–,29,–,23
CN1C(=O)/C(=C/c2cccn2-c2ccc3ccccc3c2)C(=O)NC1=S,–,–,–,–,–,38,–,–
C[C@@H]1C(=O)O[C@H]2[C@H](O)[C@]34[C@@H]5OC(=O)[C@]3(OC3OC(=O)[C@H](O)C34[C@H](C(C)(C)C)[C@@H]5O)[C@@]12O (some centres not stated),–,·,–,·,–,·,·,·
COc1ccc2[nH]cc(CCN=C(N)N)c2c1,–,–,–,–,–,–,·,·
COCCNC(=O)Cn1cc(/C=C2\C(=O)NC(=O)N(c3ccccc3F)C2=O)c2ccccc21,–,–,–,–,–,27,–,–
CC(=O)Nc1ccc2c(c1)CC1(C(=O)N(C)C(=O)N(C)C1=O)C1CCCN21 (configuration not stated),–,–,–,–,–,–,·,·
COc1ccc(N2C(=O)/C(=C/c3cccs3)C(=O)NC2=S)cc1,–,–,–,–,–,–,·,·
COC(=O)Cn1cc(/C=C2\C(=O)NC(=O)N(c3ccc(OC)cc3)C2=O)c2ccccc21,–,–,–,·,–,25,–,–
O=C1NC(=S)NC(=O)C1=Cc1ccc2c(c1)CCN2CCCCl,·,–,–,–,–,–,·,·
CCc1ccc(N2C(=O)NC(=O)/C(=C/c3cccn3CCOc3ccc(C)cc3)C2=O)cc1,·,–,–,–,–,–,·,·
Cc1cc(C)cc(N2C(=O)NC(=O)/C(=C\c3cccn3-c3ccccc3)C2=O)c1,–,–,–,–,–,–,·,·
CCc1nnc(NS(=O)(=O)c2ccc(N=Cc3c(O)n(-c4ccc(Cl)cc4)c(=O)[nH]c3=O)cc2)s1,–,–,–,–,–,40,–,–
CCOc1ccc(-n2c(O)c(C=Nc3ccc(NC(C)=O)cc3)c(=O)[nH]c2=O)cc1,–,–,–,–,–,–,·,·
O=C(O)Cn1cc(/C=C2\C(=O)NC(=O)N(c3ccc(F)cc3)C2=O)c2ccccc21,·,·,·,–,·,·,·,·
CCn1c(O)c(C(=O)CC2NCCc3ccccc32)c(=O)n(CC)c1=S (configuration not stated),110,–,–,–,–,62,56,68
CN1CCC2(CC1)C(C#N)=C(N)NC(S)=C2C#N,·,–,–,–,–,50!,–,28
COc1ccc2[nH]cc(C3=CCNCC3)c2c1,·,–,·,·,·,52,61,72

# Bioassay records: PubChem, several laboratories
